From PubChem BioAssay AID1159580 (chemical genetic matrix, 2015)
In all, about 5,500 compounds went through this assay and about 2,000 (36%) were called active. About 18% were inconclusive and are not listed. No stated cut-off is given here; in the data, active means normalized growth mostly below about 0.91 (no sharp cut-off); inconclusive means no clear call, values can overlap the other calls; inactive means mostly above about 0.92. The list shows a part of the results.

Assay: chemical genetic growth profiling, strain panel (AID 1159580);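 further: tested at 20 µM; growth read once vehicle control cultures reached saturation at 30 °C; 1 = growth at the plate median or of vehicle wells; lower values mean less growth of the strain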
Details: growth OD

Measured: normalized growth

COc1cc(O)ccc1C(C)=O
inactive: S. cerevisiae deletion strains, locus YJR043C, strain POL32, active compounds read low 0.977 | S. cerevisiae deletion strains, locus YJR066W, strain TOR1, active compounds read low 0.957 | S. cerevisiae deletion strains, locus YJR075W, strain HOC1, active compounds read low 0.966 | S. cerevisiae deletion strains, locus YKL009W, strain mrt4, active compounds read low 0.999 | S. cerevisiae deletion strains, locus YKL068W, active compounds read low 0.974 | S. cerevisiae deletion strains, locus YKL085W, strain MDH1 (second series), active compounds read low 0.986 | S. cerevisiae deletion strains, locus YKL085W, strain MDH1, active compounds read low 0.986 | S. cerevisiae deletion strains, locus YKL160W, strain elf1, active compounds read low 1.02 | S. cerevisiae deletion strains, locus YKL190W, strain CNB1, active compounds read low 0.995 | S. cerevisiae deletion strains, locus YKR001C, strain vps1, active compounds read low 0.975 | S. cerevisiae deletion strains, locus YKR026C, strain gcn3, active compounds read low 1.03 | S. cerevisiae deletion strains, locus YKR091W, strain srl3, active compounds read low 1.02 | S. cerevisiae deletion strains, locus YLL001W, strain dnm1, active compounds read low 1.03 | S. cerevisiae deletion strains, locus YLL026W, active compounds read low 1.01 | S. cerevisiae deletion strains, locus YLL041C, strain sdh2, active compounds read low 1.01 | S. cerevisiae deletion strains, locus YLR027C, strain aat2, active compounds read low 1.01 | S. cerevisiae deletion strains, locus YLR039C, strain RIC1, active compounds read low 0.977 | S. cerevisiae deletion strains, locus YLR058C, strain SHM2, active compounds read low 0.954 | S. cerevisiae deletion strains, locus YLR102C, strain apc9, active compounds read low 0.98 | S. cerevisiae deletion strains, locus YLR113W, strain HOG1, active compounds read low 1.01 | S. cerevisiae deletion strains, locus YLR221C, strain rsa3, active compounds read low 1.03 | S. cerevisiae deletion strains, locus YLR258W, strain gsy2, active compounds read low 1.02 | S. cerevisiae deletion strains, locus YLR262C, strain YPT6 (second series), active compounds read low 1.03 | S. cerevisiae deletion strains, locus YLR262C, strain YPT6, active compounds read low 0.899 | S. cerevisiae deletion strains, locus YLR268W, strain sec22, active compounds read low 1.04 | S. cerevisiae deletion strains, locus YLR320W, strain mms22, active compounds read low 1.03 | S. cerevisiae deletion strains, locus YLR330W, strain CHS5, active compounds read low 0.991 | S. cerevisiae deletion strains, locus YLR342W, strain FKS1 (second series), active compounds read low 1.07 | S. cerevisiae deletion strains, locus YLR342W, strain FKS1, active compounds read low 1.03 | S. cerevisiae deletion strains, locus YLR357W, strain rsc2, active compounds read low 1.01 | S. cerevisiae deletion strains, locus YLR370C, strain arc18, active compounds read low 1.02 | S. cerevisiae deletion strains, locus YLR371W, strain rom2, active compounds read low 0.973 | S. cerevisiae deletion strains, locus YLR384C, strain iki3, active compounds read low 1.05 | S. cerevisiae deletion strains, locus YLR418C, strain cdc73, active compounds read low 0.973 | S. cerevisiae deletion strains, locus YML016C, strain PPZ1, active compounds read low 0.989 | S. cerevisiae deletion strains, locus YML032C, strain rad52, active compounds read low 0.951 | S. cerevisiae deletion strains, locus YML120C, strain ndi1, active compounds read low 1.02 | S. cerevisiae deletion strains, locus YML124C, strain tub3, active compounds read low 0.997 | S. cerevisiae deletion strains, locus YMR058W, strain fet3, active compounds read low 1.03 | S. cerevisiae deletion strains, locus YMR078C, strain ctf18, active compounds read low 0.99 | S. cerevisiae deletion strains, locus YMR125W, strain sto1, active compounds read low 1.03 | S. cerevisiae deletion strains, locus YMR129W, active compounds read low 1.02 | S. cerevisiae deletion strains, locus YMR205C, strain PFK2, active compounds read low 1.04 | S. cerevisiae deletion strains, locus YMR223W, strain ubp8, active compounds read low 0.979 | S. cerevisiae deletion strains, locus YMR231W, strain pep5, active compounds read low 1.01 | S. cerevisiae deletion strains, locus YMR263W, strain SAP30, active compounds read low 0.985 | S. cerevisiae deletion strains, locus YMR307W, strain GAS1, active compounds read low 0.997 | S. cerevisiae deletion strains, locus YNL067W, strain RPL9B, active compounds read low 0.981 | S. cerevisiae deletion strains, locus YNL071W, strain lat1, active compounds read low 1.02 | S. cerevisiae deletion strains, locus YNL153C, strain GIM3, active compounds read low 0.961 | S. cerevisiae deletion strains, locus YNL183C, strain NPR1, active compounds read low 0.968 | S. cerevisiae deletion strains, locus YNL209W, strain ssb2, active compounds read low 1.02 | S. cerevisiae deletion strains, locus YNL233W, strain BNI4, active compounds read low 0.975 | S. cerevisiae deletion strains, locus YNL248C, strain rpa49, active compounds read low 1.02 | S. cerevisiae deletion strains, locus YNL250W, strain rad50, active compounds read low 0.974 | S. cerevisiae deletion strains, locus YNL271C, strain bni1, active compounds read low 0.988 | S. cerevisiae deletion strains, locus YNL298W, strain CLA4, active compounds read low 0.981 | S. cerevisiae deletion strains, locus YNL307C, strain MCK1, active compounds read low 0.992 | S. cerevisiae deletion strains, locus YNL322C, strain KRE1 (second series), active compounds read low 1.02 | S. cerevisiae deletion strains, locus YNR049C, strain mso1, active compounds read low 1.02 | S. cerevisiae deletion strains, locus YNR052C, strain pop2, active compounds read low 0.983 | S. cerevisiae deletion strains, locus YOL012C, strain htz1 1.92 | S. cerevisiae deletion strains, locus YOL147C, strain pex11, active compounds read low 1 | S. cerevisiae deletion strains, locus YOR001W, strain rrp6, active compounds read low 1.01 | S. cerevisiae deletion strains, locus YOR061W, strain CKA2, active compounds read low 0.96 | S. cerevisiae deletion strains, locus YOR069W, strain VPS5, active compounds read low 0.999 | S. cerevisiae deletion strains, locus YOR070C, strain gyp1, active compounds read low 1.02 | S. cerevisiae deletion strains, locus YOR080W, strain dia2, active compounds read low 1.02 | S. cerevisiae deletion strains, locus YOR083W, strain WHI5, active compounds read low 1.03 | S. cerevisiae deletion strains, locus YOR106W, strain vam3, active compounds read low 1.02 | S. cerevisiae deletion strains, locus YOR136W, strain idh2, active compounds read low 0.995 | S. cerevisiae deletion strains, locus YOR144C, strain elg1, active compounds read low 0.986 | S. cerevisiae deletion strains, locus YOR184W, strain ser1, active compounds read low 0.971 | S. cerevisiae deletion strains, locus YOR231W, strain MKK1, active compounds read low 1.02 | S. cerevisiae deletion strains, locus YOR265W, strain rbl2, active compounds read low 1.02 | S. cerevisiae deletion strains, locus YOR270C, strain vph1, active compounds read low 1.04 | S. cerevisiae deletion strains, locus YOR290C, strain snf2, active compounds read low 1.01 | S. cerevisiae deletion strains, locus YOR316C, strain cot1, active compounds read low 0.98 | S. cerevisiae deletion strains, locus YPL051W, strain arl3, active compounds read low 1.02 | S. cerevisiae deletion strains, locus YPL055C, strain LGE1, active compounds read low 0.957 | S. cerevisiae deletion strains, locus YPL078C, strain atp4, active compounds read low 1.02 | S. cerevisiae deletion strains, locus YPL106C, strain sse1, active compounds read low 1.01 | S. cerevisiae deletion strains, locus YPL240C, strain hsp82, active compounds read low 1.01 | S. cerevisiae deletion strains, locus YPL256C, strain CLN2, active compounds read low 1.04 | S. cerevisiae deletion strains, locus YPR119W, strain clb2, active compounds read low 0.984 | S. cerevisiae deletion strains, locus YPR141C, strain kar3, active compounds read low 0.976 | S. cerevisiae deletion strains, locus YPR163C, strain tif3, active compounds read low 0.978 | S. cerevisiae deletion strains, locus YPR167C, strain met16, active compounds read low 0.983 | S. cerevisiae deletion strains, strain wtn01, active compounds read low 1.02 | S. cerevisiae strains, strain wild type, active compounds read low 0.997
